Measurements published in PubChem BioAssay (NCATS).
A number with no mark means an inactive call. Inconclusive results are not listed. Entries that show only a call come without a potency. The source made the active and inactive calls. Unless noted, the call rests on the fitted dose curve; in most records, active means well fitted curve in the direction sought with a large enough effect; inconclusive means small, poorly fitted or top-dose-only effect, or another doubt; inactive means no such curve, though single readings can be large; an effect the other way counts as inactive or inconclusive.

Assays:
[1] = target: Ubiquitin carboxyl-terminal hydrolase 1 (Homo sapiens) (UniProt O94782); test: Inhibitors of USP1/UAF1: Pilot qHTS (AID 504865);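 further: rhodamine fluorescence freed from ubiquitin-rhodamine substrate followed over time; top concentration of the series differs between compounds; nearly all actives have a fitted effect of over 35% in size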
Ubiquitin carboxyl-terminal hydrolase 1 (Homo sapiens), sequence (O94782 whole entry, looked up): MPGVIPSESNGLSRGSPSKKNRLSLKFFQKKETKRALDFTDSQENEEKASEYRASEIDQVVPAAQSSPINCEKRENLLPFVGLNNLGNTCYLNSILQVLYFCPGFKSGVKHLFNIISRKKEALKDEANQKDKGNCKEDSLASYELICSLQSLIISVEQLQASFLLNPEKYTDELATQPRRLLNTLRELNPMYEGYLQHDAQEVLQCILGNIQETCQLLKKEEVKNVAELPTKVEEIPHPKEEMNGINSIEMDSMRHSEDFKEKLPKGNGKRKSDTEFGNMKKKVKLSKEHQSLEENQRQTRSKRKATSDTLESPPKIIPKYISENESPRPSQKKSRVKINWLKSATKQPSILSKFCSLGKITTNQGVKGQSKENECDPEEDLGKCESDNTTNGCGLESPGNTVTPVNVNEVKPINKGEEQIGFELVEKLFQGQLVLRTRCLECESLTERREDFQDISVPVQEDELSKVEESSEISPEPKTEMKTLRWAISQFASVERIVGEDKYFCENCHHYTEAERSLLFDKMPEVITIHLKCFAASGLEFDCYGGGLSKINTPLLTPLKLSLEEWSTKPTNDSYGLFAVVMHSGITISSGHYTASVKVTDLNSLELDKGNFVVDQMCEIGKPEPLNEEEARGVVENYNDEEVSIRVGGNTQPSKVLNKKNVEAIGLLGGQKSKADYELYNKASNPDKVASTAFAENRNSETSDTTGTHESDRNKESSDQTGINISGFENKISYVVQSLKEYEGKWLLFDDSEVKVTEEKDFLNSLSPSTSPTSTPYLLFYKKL
Summary of the method: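 USP1/UAF1 complex (1nM) preincubated with compound 15 min at room temperature, then Ub-Rho substrate (150nM final) added. Fluorescence read kinetically at 480/540 nm, 6 reads every 60 seconds. Buffer: 50mM HEPES pH 7.8, 0.5mM EDTA, 0.1 mg/ml BSA, 1mM TCEP, 0.01% Tween-20.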

[2] = target: Luciferin 4-monooxygenase (Photinus pyralis) (UniProt P08659); test: Biochemical firefly luciferase enzyme assay for NPC (AID 624030);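 further: purified P. pyralis luciferase at 10 nM with luciferin and ATP substrate; nearly all actives have a fitted effect of over 70% in size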
Luciferin 4-monooxygenase (Photinus pyralis), sequence (P08659 whole entry, looked up): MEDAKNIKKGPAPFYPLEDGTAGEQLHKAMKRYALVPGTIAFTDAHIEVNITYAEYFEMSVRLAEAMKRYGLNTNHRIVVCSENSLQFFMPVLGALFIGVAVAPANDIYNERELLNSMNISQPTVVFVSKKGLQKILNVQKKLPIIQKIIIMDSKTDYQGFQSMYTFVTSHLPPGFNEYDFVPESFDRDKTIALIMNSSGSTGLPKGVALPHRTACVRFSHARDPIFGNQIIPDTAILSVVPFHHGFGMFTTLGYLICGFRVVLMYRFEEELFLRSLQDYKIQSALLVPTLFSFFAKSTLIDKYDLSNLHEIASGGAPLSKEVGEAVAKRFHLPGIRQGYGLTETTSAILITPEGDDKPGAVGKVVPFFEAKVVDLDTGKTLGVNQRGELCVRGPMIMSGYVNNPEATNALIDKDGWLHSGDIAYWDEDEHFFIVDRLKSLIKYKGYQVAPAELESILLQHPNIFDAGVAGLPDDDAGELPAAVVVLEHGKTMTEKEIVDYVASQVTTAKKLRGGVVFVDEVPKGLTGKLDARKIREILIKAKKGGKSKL
Summary of the method: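 Purified P. pyralis luciferase at 10 nM in 50 mM Tris Acetate (final), luminescence read within 5 minutes of enzyme addition to compounds. Activity normalised to PTC124 versus DMSO; concentration-response curves classed by r2, magnitude and activity.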

[3] = S16 Schwann cell viability assay (CellTiter-Glo assay) (AID 624031);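 further: native untransfected S16 rat Schwann cells; cellular ATP luminescence as a viability measure; nearly all actives have a fitted effect of over 70% in size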
Summary of the method: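 Concentration-effect curves come from CellTiter-Glo luminescence of S16 rat Schwann cells after 24 h compound exposure. Each reading was normalized to DMSO wells (0%) and wells without cells, and curves were ranked by r2 and response magnitude.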

[4] = S16 Schwann cell PMP22 intronic element firefly luciferase assay (AID 624032); further: nearly all actives have a fitted effect of over 30% in size; further: potency means the concentration at half of the fitted maximal effect
Summary of the method: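 Rat S16 Schwann cells stably carrying firefly luciferase driven by a PMP22 intronic element, in 10% FBS, treated 24 h at 37 C. ONE-Glo luminescence normalized to PTC124 control and DMSO (0%); curves classed by r2, magnitude and activity.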

[5] = S16 Schwann cell PMP22 intronic element beta-lactamase assay (AID 624044; calls by dose curve; further: nearly all actives have a fitted effect of over 15% in size); conditions: S16 rat Schwann cells, PMP22 element beta-lactamase FRET, 24 h; ratio activity, negative = inhibition: at 38.3 µM (top of the series)
Summary of the method: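 Beta-lactamase reporter under a PMP22 intronic regulatory element in stable S16 rat Schwann cells; 24 h compound exposure. 460 nm blue signal normalized between DMSO (0%) and potassium clavulanate, with 535 nm FRET tracking viability; curves classed by r2 and response.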

DFO2036 = test: qHTS profiling for inhibitors of Plasmodium falciparum proliferation (AID 504749); further: nearly all actives have a fitted effect of over 60% in size; conditions: P. falciparum in erythrocytes, SYBR Green DNA, 72 h; series mostly up to 28.7 µM
Summary of the method: (§1)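 SYBR Green fluorescence (ex 485 nm, em 535 nm) reports parasite DNA after 72 h compound exposure of infected red cells at 0.3% parasitemia, 2.5% hematocrit; signal normalized to 0.29 uM artemisinin and vehicle wells.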

PC26 = test: as above; conditions: P. falciparum in erythrocytes, SYBR Green DNA, 72 h; series mostly up to 28.7 µM
Summary of the method: as §1

[6] = target: Cytochrome P450 3A4 (Homo sapiens) (UniProt P08684); test: qHTS Assay for Inhibitors and Substrates of Cytochrome P450 3A4 (AID 884); further: nearly all actives have a fitted effect of over 50% in size
Cytochrome P450 3A4 (Homo sapiens), sequence (P08684 whole entry, looked up): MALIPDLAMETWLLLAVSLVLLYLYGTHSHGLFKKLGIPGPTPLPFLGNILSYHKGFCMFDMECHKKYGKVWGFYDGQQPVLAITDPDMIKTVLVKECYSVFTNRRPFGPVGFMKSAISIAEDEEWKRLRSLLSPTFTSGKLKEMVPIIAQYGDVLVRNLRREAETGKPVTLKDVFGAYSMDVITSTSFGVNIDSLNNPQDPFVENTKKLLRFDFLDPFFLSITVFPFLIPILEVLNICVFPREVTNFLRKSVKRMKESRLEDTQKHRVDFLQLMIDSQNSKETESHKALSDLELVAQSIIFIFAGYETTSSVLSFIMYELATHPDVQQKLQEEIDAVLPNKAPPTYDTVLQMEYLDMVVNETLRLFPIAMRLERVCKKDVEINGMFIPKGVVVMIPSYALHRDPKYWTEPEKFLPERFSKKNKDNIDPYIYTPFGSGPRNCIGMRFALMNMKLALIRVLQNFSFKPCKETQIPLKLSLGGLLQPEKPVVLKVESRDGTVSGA
Summary of the method: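 Luminescent readout of luciferin produced by CYP3A4 (20 nM) dealkylation of Luciferin-PPXE, 25 uM (its KM). NADPH-driven reaction ran 60 min at RT after 10 min compound preincubation; data scaled to 57 uM ketoconazole as 100% inhibition.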

[7] = Confirmation and Secondary Assay for Modulators of Hemoglobin Beta Chain Splicing at IVS2 654 locus (AID 910);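 further: HeLa cells stably carrying EGFP split by mutant beta-globin IVS2-654 intron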
Summary of the method: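 HeLa cells stably expressing EGFP interrupted by β-globin IVS2-654 intron, seeded overnight in Opti-MEM/2% FCS, then treated 2 days at 37 °C. Restored splicing read as total peak GFP intensity per well by laser scanning cytometry (488 nm excitation, 500–520 nm emission); 500 nM antisense PNA as control.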

[8] = Confirmation and Secondary Assay for Modulators of Hemoglobin Beta Chain Splicing at IVS2 705 locus (AID 930);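 further: HeLa cells stably expressing the EGFP-705 splicing reporter; GFP fluorescence per well restored by corrected splicing of the IVS2-705 intron in EGFP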
Summary of the method: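 Assay measures total GFP intensity per well in HeLa EGFP-705 cells after 2 days with compound; mis-splicing normally truncates EGFP, so fluorescence indicates corrected splicing.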

Compound	Potency [1]	Potency [2]	Potency [3]	Potency [4]	Potency [5]	Potency (DFO2036)	Potency (PC26)	Potency [6]	Potency [7]	Potency [8]
CC[C@@H]1/C=C(\C)C[C@H](C)C[C@H](OC)[C@H]2O[C@@](O)(C(=O)C(=O)N3CCCC[C@H]3C(=O)O[C@H](/C(C)=C/[C@@H]3CC[C@H](Cl)[C@H](OC)C3)[C@H](C)[C@@H](O)CC1=O)[C@H](C)C[C@@H]2OC	inactive	inactive	inactive	inactive	inactive	inactive	inactive			
C=CCn1c(=O)n(C2OC(CO)C(O)C2O)c2nc(N)[nH]c(=O)c21 (stereo not given)		inactive	inactive	inactive	inactive	inactive	inactive			
O=c1[nH]c(=O)n(C2C[C@H](O)[C@@H](CO)O2)cc1C(F)(F)F (stereo not given in full)	inactive			510 nM (active)		inactive	inactive			
Cc1cnc(C(=O)O)cn1	inactive	inactive	inactive	inactive		inactive	inactive			
O=c1ccn(C2OC(COP(=O)(O)OC3C(CO)OC(n4ccc(=O)[nH]c4=O)C3O)C(O)C2O)c(=O)[nH]1 (stereo not given)	inactive	inactive	inactive	inactive	inactive	inactive	inactive			
Cc1cn([C@H]2CC(F)[C@@H](CO)O2)c(=O)[nH]c1=O (stereo not given in full)	inactive		inactive	inactive		inactive	inactive			
CO/N=C(/C(=O)N[C@@H]1C(=O)N2C(C(=O)O)=C(C[n+]3ccc(N)n3CCO)CS[C@H]12)c1csc(N)n1	inactive	inactive	inactive	inactive		inactive	inactive			
CCN(CC)C(=O)Nc1ccc(OC[C@H](O)CNC(C)(C)C)c(C(C)=O)c1	inactive	inactive		inactive	inactive	inactive	inactive			
CCCCC/C(C=O)=C/c1ccccc1	inactive		inactive	inactive	inactive	inactive	inactive			
COC(c1ccccc1)(c1ccccc1)C(Oc1nc(C)cc(C)n1)C(=O)O (stereo not given)	inactive		inactive	inactive	inactive	inactive	inactive			
CC(=O)OCC(=O)[C@@]1(O)CCC2C3CCC4=CC(=O)C=CC4(C)C3C(O)C[C@]21C (stereo not given in full)	inactive	inactive	inactive	inactive		inactive	inactive	inactive	inactive	inactive
C=C(NCc1ccccc1)c1ccccc1O	inactive		inactive	inactive	inactive	inactive	inactive			
CC(=O)NC1[C@H](O)C[C@@](O)(C(=O)O)O[C@H]1[C@H](O)[C@H](O)CO (stereo not given in full)	inactive	inactive	inactive	inactive		inactive	inactive			
